Whole data set: some 5,800 sequences, median “enrichment r” near 0.68, cut for the highest 2% near 11. For the sample, the highest values were picked, then their nearest neighbours and some sequences at random.
T1: UNK ZnF1-6 (called full-length) (human, UniProt Q9C0B0 30-357)
T1 sequence: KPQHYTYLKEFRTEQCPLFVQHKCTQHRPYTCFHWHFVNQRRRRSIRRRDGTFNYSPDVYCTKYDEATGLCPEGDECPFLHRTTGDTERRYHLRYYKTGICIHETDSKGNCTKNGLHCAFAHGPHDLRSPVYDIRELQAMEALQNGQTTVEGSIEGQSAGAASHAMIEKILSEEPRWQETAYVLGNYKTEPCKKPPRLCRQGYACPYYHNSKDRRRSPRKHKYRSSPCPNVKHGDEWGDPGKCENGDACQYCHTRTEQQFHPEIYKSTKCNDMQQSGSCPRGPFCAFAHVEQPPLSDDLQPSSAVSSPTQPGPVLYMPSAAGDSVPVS

B1: chr10:113908677:113908778:+|3pUTR|ENSG00000196865|unk|FALSE|bound_elsewhere (ssRNA)
RNA: GGGAGUUCUACAGUCCGACGAUCAGCUAUGCUCCUUACUUACUUCUUUUAUUAUAAACAAAUUCCUUUGCUUUGGCUGAUACUAGCUGAGUCAUUGAUCAUCAUUGGUACCAUGAUAUUGUAAUCUAUGCUGCUAUUUGGCACCAACAGAGGAUUGAGCAUCA
B2: chr5:113014749:113014850:+|3pUTR|ENSG00000172795|msi1|total|mutant (ssRNA)
RNA: GGGAGUUCUACAGUCCGACGAUCUAAAAAUCCUUUUUUACAGUGGUAUCCACAAAAUACUUCUCUGCUUAUAAAUGUUAUUGCCGAAAUCUUUAUUCUGUGCCGGCCGCCUAUUUAAUUGGGUUCCACUGAACCUCAUGGGACCAACAGAGGAUUGAGCAUCA
B3: chrX:51682015:51682831:-|CDS|ENSG00000283093|control|control|control (ssRNA)
RNA: GGGAGUUCUACAGUCCGACGAUCCAGUGCCCCCGGGUCCAAGUCGGGGUCGGGAGCCACGCGGCGGCCAAGAGGUGGCUGGGUAGGUGGCGACGGAAGCGCCGCUGGCGGCGGGUCCGGAAGGCGGGCCCCAGAGACCUGCUGCAACAGAGGAUUGAGCAUCA
B4: chr4:54297753:54297953:+|3pUTR|ENSG00000134853|msi1|FALSE|unique (ssRNA)
RNA: GGGAGUUCUACAGUCCGACGAUCUUUUUAUGAUGACAAUCAAAGCCGGCCUGAGAAACACUAUUUGUGACUUUUUAAACGAUUAGUGAUGUCCUUAAAAUGUGGUCUGCCAAUCUGUACAAAAUGGUCCUAUUUUUGUGAAGACAACAGAGGAUUGAGCAUCA
B5: ENSG00000156687:stop:overlap|stop_codon|ENSG00000156687|stop_codon|NA|stop_codon (ssRNA)
RNA: GGGAGUUCUACAGUCCGACGAUCACAUUUCAGAAUCCCAGCUUGAUGAAGCCGACUUCAACUACAGCAGGCAAAAUGGACUCUAGUCCACUUCCUCCCAUGAGACAGAGUGAUGGCCAGCUUGGGGACAUUUGCUUUAAAUGGCAACAGAGGAUUGAGCAUCA
B6: chr7:127374855:127374969:-|CDS|ENSG00000048405|unk|FALSE|unique (ssRNA)
RNA: GGGAGUUCUACAGUCCGACGAUCCCUAGAAGCCAUAUAUCCAAGUGUGGACAAACGAGAAUAUAUUAUUAAGCUAGAACCCAUAGAAACUAAUCAAAAUGCAGUAUUUCAAUAUAUUUCGAGGACUGAUAAUCCUAUUGAAGUCAACAGAGGAUUGAGCAUCA
B7: chr6:39540002:39540221:-|CDS|ENSG00000164627|control|control|control (ssRNA)
RNA: GGGAGUUCUACAGUCCGACGAUCCCACUUGGCUGGCAUGGAUAGACGUGAAUUCAGACAGUCCCAGAGCCCACCCUUCCGCCUAGGAAACCCAGAAGAAGGUCAAAGAAUGCGACUAUCCUCAGCUCCCUCACAGGCCCAGGACAACAGAGGAUUGAGCAUCA
B8: chr6:89631235:89631336:+|3pUTR|ENSG00000135299|msi1|FALSE|unique (ssRNA)
RNA: GGGAGUUCUACAGUCCGACGAUCUGAAGUUUGAAAGCUCAGAUUAAGCAAGCCAUGCCAAGAAACUGGACGAUGUGUAAGCCUAGACUCUAAAAUUCAAGAUGUGUGAAAUAAUAUAAGUCAAAAGCAAGAAAAACGUAAUCCCAACAGAGGAUUGAGCAUCA
B9: chr6:96891104:96891324:-|CDS|ENSG00000123545|unk|FALSE|unique (ssRNA)
RNA: GGGAGUUCUACAGUCCGACGAUCUAAUCAUAAGCUUUUCCCAGAAACCUGGACUGCUGAGAAAAUAAUGCAGGAAUACCAGUUAGAACAGAAAGAUGUGAAUUCUCUUCUUAAAUAUUUUGUUACUUUUGAAGUCGAAAUCUUCAACAGAGGAUUGAGCAUCA
B10: chr5:141515350:141515460:-|3pUTR|ENSG00000131504|msi1_unk|FALSE|overlapping (ssRNA)
RNA: GGGAGUUCUACAGUCCGACGAUCCUCAGCUUUCCAUCCCCAGCUAGGAAGAAAGAAUGGCACUCUUGGGCUUGGCCCAGAAUUAGAGUUAUUAGAGCAAGAGAGAGCUUAGGAAGCAUGAGGGCAACUAUAGUGAGGCCUUAUCAACAGAGGAUUGAGCAUCA
B11: chr17:21001410:21001511:-|3pUTR|ENSG00000124422|msi1_unk|FALSE|overlapping (ssRNA)
RNA: GGGAGUUCUACAGUCCGACGAUCUAGUACAACUUUUAGACACAGAAAUCUGAAUGACAUAUAUUGUUCUGUGUCAAGAAACUUAGAUUUUUUUUUUAACUAUUUAAAAACGUGAAACCUAUUCUUAGCUCACAGGCCAUGGAGCAACAGAGGAUUGAGCAUCA
B12: chr10:87746157:87746259:+|3pUTR|ENSG00000198682|unk|FALSE|unique (ssRNA)
RNA: GGGAGUUCUACAGUCCGACGAUCAACUGAAGACCAAAUCUUAGCAGGUAAAAGCAAUAUUCUUAUACAUUUCAUAAUAAAAUUAGCUCUAUGUAUUUUCUACUGCACCUGAGCAGGCAGGUCCCAGAUUUCUUAAGGCUUUGUCAACAGAGGAUUGAGCAUCA
B13: chr12:100626600:100626701:+|3pUTR|ENSG00000139354|unk|FALSE|unique (ssRNA)
RNA: GGGAGUUCUACAGUCCGACGAUCAAUUUUAUCAUCAAGUAUUCCCUUAUAAAACCAAGUAACACUUCUUUAUCAGUAACUUUUAGAACUUAAAAGAAAGCAAAAAGUAAAUGGAAUUGUAGGCAAUUUAUGAAUCCUAGUAGACAACAGAGGAUUGAGCAUCA
B14: chr5:111496093:111496242:-|3pUTR|ENSG00000164211|unk|FALSE|unique (ssRNA)
RNA: GGGAGUUCUACAGUCCGACGAUCUUUACAUGUAUAGUUAAAUAUUAAAAUUCAUCUCUUGCAGUUCAAUAAAAGCUAUAGUAUAGAUUUUAUUUUUAAGAAGUUUAUAUAAUUCUUUUGUGAACCAAUAUGUAAAACUAGAAUCAACAGAGGAUUGAGCAUCA
B15: chr3:120327094:120327202:-|3pUTR|ENSG00000163428|unk|FALSE|unique (ssRNA)
RNA: GGGAGUUCUACAGUCCGACGAUCGAAGAGAAGUCACCAAACACCUAGGGACAGUCCUAGGCCUAGAAAGCCCUUUAAAGUAAUAGUGAAUUGUUUUAAAAUUAAGUUAUUGAGUGGCCUACUGACUACCAUCCAAAAACCUUUCAACAGAGGAUUGAGCAUCA
B16: chr10:87814449:87814585:-|CDS|ENSG00000138138|unk|FALSE|bound_elsewhere (ssRNA)
RNA: GGGAGUUCUACAGUCCGACGAUCUUUAAUUUUCCGUUUGACAAUAUUUGGUGCAGUGACAUACUUUACUAUCAAAUGGAUGGUAGAUGCAAUUGAUCCAACCAGAAAGCAAAAAGUAGAAGCUCAGAAACAGGUAUGAUUGAACAACAGAGGAUUGAGCAUCA
B17: ENSG00000104805:stop:overlap|stop_codon|ENSG00000104805|stop_codon|NA|stop_codon (ssRNA)
RNA: GGGAGUUCUACAGUCCGACGAUCAGUUGAAGGAGGUGUGGGAGGAGCUGGAUGGACUGGACCCCAACAGCAUCCCAAAGUGCUAGGAUUACAGGCGUGAGUCACUGCGCCCGGCCUCGAAAGCCCUUUCUCUAUGGUGGAUCACAACAGAGGAUUGAGCAUCA
B18: chr2:45599705:45599806:-|CDS|ENSG00000068784|msi1|total|mutant (ssRNA)
RNA: GGGAGUUCUACAGUCCGACGAUCCUCAUAUGUUCUCUUUGUGGUUUGACCGAACCGCUCUGUGGCUAUUGCUGAUACUGCUUCCGAAGACAGAAAAAAUAAAUUGGAUACUGUACAGACUCUGAAAACAGCCAAGACAAAACACAACAGAGGAUUGAGCAUCA
B19: chr1:93365539:93365640:+|3pUTR|ENSG00000117505|unk|FALSE|unique (ssRNA)
RNA: GGGAGUUCUACAGUCCGACGAUCAGGAGGCAAAAUUGCACCCUGUUGAAAACCACCACCUUAGAUCAUCUAGGUUUUACUUUUAGGAUAAGACACUUGAGGGAAAGGCUGUGAAACUGAACCUCUGUUAGAAGCAACACACAGCAACAGAGGAUUGAGCAUCA
B20: chr2:171983412:171983537:+|3pUTR|ENSG00000128708|unk|total|mutant (ssRNA)
RNA: GGGAGUUCUACAGUCCGACGAUCUGAUGACUUUAAUUUUAAAAUCUUGUGACAUUUUGCUUAUACUAAAAGUUAUCUAUCUUCCGUUGAAUAUUUUCUUUUGGAGAGAUUGUAUAUUUUAAAAUACUGUUCCGAGUUUAUGAGCAACAGAGGAUUGAGCAUCA
B21: chr19:41330322:41331077:-|three_prime_utr|ENSG00000105329|control|control|control (ssRNA)
RNA: GGGAGUUCUACAGUCCGACGAUCGUCUGCACUAUUCCUUUGCCCGGCAUCAAGGCACAGGGGACCAGUGGGGAACACUACUGUAGUUAGAUCUAUUUAUUGAGCACCUUGGGCACUGUUGAAGUGCCUUACAUUAAUGAACUCCAACAGAGGAUUGAGCAUCA
B22: chr12:88196262:88196297:+|3pUTR|ENSG00000139324|msi1_unk|FALSE|overlapping (ssRNA)
RNA: GGGAGUUCUACAGUCCGACGAUCUGUAUACUUGUUUUUAACUUUAAAUGUAAUUUUUAAUCAGGUAAAGUUUGACACAUGUAUAGCUACAUACACACAUUUUUAAUGGUGCUCAUAUAUACUGUAUUUUUUGUUGUUUAGUUUCAACAGAGGAUUGAGCAUCA

What follows are binders tested against T1, UNK ZnF1-6 (called full-length) (assay: nsRBNS (natural sequence RNA bind-n-seq); RBNS binding buffer (assumed for nsRBNS): 25 mM Tris pH 7.5, 150 mM KCl, 3 mM MgCl2, 0.01% Triton X-100, 500 ug/ml BSA, 20 U/ml SUPERase-In, 4 C; UNK is unkempt and MSI1 is Musashi-1; names of the RNAs are library labels; protein concentration not given here; high values mean tight binding).

Binder | binding signal
B1 | 3.85 enrichment R
B2 | 0.567 enrichment R
B3 | 6.11 enrichment R
B4 | 0.454 enrichment R
B5 | 0.56 enrichment R
B6 | 18.1 enrichment R
B7 | 0.794 enrichment R
B8 | 0.227 enrichment R
B9 | 0.645 enrichment R
B10 | 13.3 enrichment R
B11 | 24.9 enrichment R
B12 | 18.7 enrichment R
B13 | 4.55 enrichment R
B14 | 2.13 enrichment R
B15 | 3.46 enrichment R
B16 | 0.395 enrichment R
B17 | 0.682 enrichment R
B18 | 0.362 enrichment R
B19 | 5.47 enrichment R
B20 | 0.599 enrichment R
B21 | 2.74 enrichment R
B22 | 3.56 enrichment R
